Test results reported in PubChem BioAssay (NCATS).
Inconclusive results are not listed. A number with no mark means an inactive call. Calls of active or inactive are those of the source. Calls follow the shape of the dose curve; as a rule, active = well fitted inhibition curve with a large enough effect; inconclusive = small, poorly fitted or top-dose-only effect; inactive = no such curve, though single readings can be large or run the other way. Peptide text beside a SMILES is read from it.

experiment: S16 Schwann cell PMP22 intronic element firefly luciferase assay (AID 624032); conditions: S16 rat Schwann cells, PMP22 element FLuc, 24 h; series mostly up to 25.7 µM; activity change, negative = inhibition: at the top concentration; also: nearly all actives have a fitted effect of over 30% in size
Description: Charcot-Marie-Tooth-Association [CMTA]
National Center for Advancing Translational Sciences [NCATS]
Charcot-Marie-Tooth (CMT) disease was first characterized by Jean-Martin Charcot and Pierre Marie in France and, independently, by Howard Henry Tooth in England in 1886. CMT is one of the most common inherited neurological diseases, affecting approximately 1 in 2,500 Americans. […] The most prevalent type of CMT is known as CMT1A and caused by a duplication of the PMP22 gene which leads to over-expression of this protein. PMP22 is a glycosylated intrinsic membrane protein accounting for 2-5% of the myelin protein content, and its over-expression results in demyelination and subsequently axonal loss.
A pair of cellular transcription-based assays was developed in the S16 rat Schwann cell lines (Hai, M., et al., 2002) stably transfected with orthogonal reporters - firefly luciferase (Fluc) and beta-lactamase (beta-Lac) - whose expression is driven by an intronic regulatory element of the PMP22 gene (Jones, E.A., et al., 2011) to recapitulate endogenous expression of PMP22. The current assay employs Fluc to report on PMP22 expression. A comprehensive library of approved drugs, the NCGC Pharmaceutical Collection (Huang, R., et al., 2011), was screened in the cross-validating platform of the orthogonal reporter assays to identify drug modulators inhibitory towards PMP22 expression.
A set of counter-screens was devised to address non-specific activity of the library. An ATP-dependent CellTiter-Glo assay (developed by Promega Corp) was utilized to control cell viability. In addition, biochemical Fluc enzyme assay was performed to assess direct inhibition of the Fluc enzymatic activity.
Hai, M., Muja, N., DeVries, G.H., Quarles, R.H. and Patel, P.I. Comparative analysis of Schwann cell lines as model systems for myelin gene transcription studies. J Neurosci Res, 2002. 69(4): pp 497-508
Huang, R., Southall, N., Wang, Y., Yasgar A., Shinn P., Jadhav, A. , Nguyen, D.-T. and Austin, C.P., The NCGC pharmaceutical collection: a comprehensive resource of clinically approved drugs enabling repurposing and chemical genomics. Sci Transl Med, 2011. 3(80): p. 80ps16.
S16 Schwann cell PMP22 intronic element firefly luciferase assay
The FLuc-expressing S16 cells were seeded in white solid 1536-well plates at between 500-750 cells/4uL in DMEM medium containing 10% FBS, w/o phenol red. After overnight incubation at 37 degree Celsius/5% C02, 23 nL of compounds or DMSO were delivered to each well using a pin tool, followed by 24h-incubation at 37 degree Celsius/5% C02. Then 4 uL ONE-Glo luminescent substrate mix (Promega) was added to each well. Luminescence was measured on a ViewLux plate reader (Perkin Elmer). The % activity was determined by normalizing to the average readings of PTC124 (a positive control) - treated cells relative to DMSO-treated cells (0% Activity). The concentration-effect curves were then classified based on curve quality (r2), response magnitude and degree of measured activity.
Potency is read from the fitted curve at half-maximal effect.

SMILES | Potency | activity change, negative = inhibition
C#C[C@@]1(O)CC[C@@H]2[C@@H]3CCC4=C(CCC(=O)C4)[C@H]3CC[C@]21C | 3.89 µM (active) | –
CC(=O)N[C@H](CC(C)C)C(=O)O | – | 4.01% [at 57.5 µM]
CC(C)(C)NC[C@H](O)COc1cccc2c1C[C@@H](O)[C@@H](O)C2 | – | 10.2%
CO[C@]1(NC(=O)C2SC(=C(C(N)=O)C(=O)O)S2)C(=O)N2C(C(=O)O)=C(CSc3nnnn3C)CS[C@H]21 (stereo not given in full) | – | -12.2%
CCC(=O)O[C@@H]1[C@H](C)O[C@H](O[C@H]2[C@@H](N(C)C)[C@H](O)[C@@H](O[C@@H]3[C@@H](CC=O)C[C@@H](C)[C@@H](O)/C=C\C=C/C[C@@H](C)OC(=O)C[C@@H](OC(=O)CC)[C@H]3OC)O[C@H]2C)C[C@]1(C)O | – | 8.16%
O=C1O[C@@H]([C@@H](O)CO)[C@@H](O)[C@H]1O | – | -20.6% [at 57.5 µM]
CCC(C)C(=O)OC1CCC=C2C=CC(C)C(CCC3CC(O)CC(=O)O3)[C@@H]21 (stereo not given in full) | – | 15.5% [at 57.5 µM]
C[N+]12CCC(CC1)[C@@H](OC(=O)C(O)(c1ccccc1)c1ccccc1)C2 | – | -8.34%
C[C@H](N[C@@H](C)COc1ccccc1)[C@H](O)c1ccc(O)cc1 | 1.55 µM (active) | –
CO[C@]1(NC(=O)[C@H](C(=O)O)c2ccc(O)cc2)C(=O)N2C(C(=O)O)=C(CSc3nnnn3C)CO[C@H]21 | – | -13.1%
NC[C@@H]1O[C@H](O[C@H]2[C@H](O)[C@H](O[C@@H]3O[C@H](CO)[C@@H](O)[C@H](N)[C@@H]3O)[C@@H](N)C[C@H]2N)[C@@H](O)[C@H](O)[C@@H]1O | – | -0.0999%
C[C@]12CCC(=O)C=C1CCC1C2C(=O)C[C@]2(C)C1CC[C@]2(O)C(=O)CO (stereo not given in full) | – | 20.5% [at 57.5 µM]
NS(=O)(=O)c1cc2c(cc1C(F)(F)F)N[C@H](Cc1ccccc1)NS2(=O)=O | – | -4.16%
OCC1O[C@H](OC2C(CO)O[C@@](O)(CO)C2O)C(O)C(O)C1O (stereo not given in full) | – | 50.5% [at 57.5 µM]
CCC(=O)[C@@]1(C)[C@H](C)C[C@@H]2[C@@H]3CCC4=CC(=O)C=C[C@@]4(C)[C@H]3[C@H](O)C[C@]21C | – | -16.1%
CCCC(=O)O[C@]1(C(=O)CO)CCC2[C@@H]3CCC4=CC(=O)CC[C@]4(C)C3C(O)C[C@]21C (stereo not given in full) | – | 1.27% [at 57.5 µM]
CN(C)CCCOC1C(C(O)CO)OC2OC(C)(C)O[C@@H]21 (stereo not given in full) | – | 52.3% [at 57.5 µM]
Nc1nc(NC2CC2)c2ncn([C@H]3C=C[C@@H](CO)C3)c2n1 | – | 7.76% [at 57.5 µM]
CN1C(=O)C[C@H](c2ccccc2)C1=O | – | -18.3% [at 57.5 µM]
O=C(Nc1ccccc1)OC[C@H](CN1CCCCC1)OC(=O)Nc1ccccc1 | – | -3.96%

SMILES | Potency | activity change, negative = inhibition
Cc1ccsc1/C=C\C1=NCCCN1C | – | -11%
CCOC(=O)O[C@@H](C)OC(=O)[C@@H]1N2C(=O)[C@@H](NC(=O)[C@@H](N)c3ccccc3)[C@H]2SC1(C)C | – | -6.74%
NC(CCC(=O)N[C@@H](CS)C(=O)NCC(=O)O)C(=O)O (stereo not given in full) | – | -12.1% [at 57.5 µM]
CC(=O)OCC(=O)[C@@]1(O)[C@H](C)C[C@@H]2[C@H]3CCC4=CC(=O)C=C[C@]4(C)[C@]3(F)[C@@H](O)C[C@@]21C | – | 13.9%
CN(C)CCOC(=O)[C@@H](c1ccccc1)C1(O)CCCC1 | – | 61% [at 57.5 µM]
CCCC[C@H](CC)CN1CN(C[C@@H](CC)CCCC)CC(C)(N)C1 | – | -22.6%
C[C@@H]1O[C@H](O[C@@H]2\C=C/C=C\C=C/C=C\C[C@H](C)OC(=O)/C=C\[C@H]3O[C@@H]3C[C@H](O)C[C@]3(O)C[C@@H](O)[C@@H](C(=O)O)[C@H](C2)O3)[C@@H](O)[C@H](N)[C@@H]1O (stereo in doubt) | – | -4.09% [at 57.5 µM]
CC(=O)[C@@H]1CC[C@@H]2[C@@H]3C[C@H](C)C4=CC(=O)CC[C@@]4(C)[C@H]3[C@H](O)C[C@]21C | – | 14%
C=CC1=C(C(=O)O)N2C(=O)[C@@H](NC(=O)/C(=N\OCC(=O)O)c3csc(N)n3)[C@@H]2SC1 | – | -14.5%
C[C@@H]1C[C@H]2[C@@H]3C[C@H](F)C4=CC(=O)C=C[C@@]4(C)[C@]3(F)[C@H](O)C[C@]2(C)[C@@]1(O)C(=O)CO | – | -3.98%
COC(=O)C(Cc1ccccc1)NC(=O)C(N)CC(=O)O (stereo not drawn) (H-Asp-Phe-OMe; configuration not given here) | – | 32.6% [at 57.5 µM]
C[C@@H]1Cc2ccccc2N1NC(=O)c1ccc(Cl)c(S(N)=O)c1 (stereo not given in full) | 3.46 µM (active) | –
C[C@@H](CNC1CCCCC1)OC(=O)c1ccccc1 | – | -8.82%
Cc1ccc2c(c1)c1c3n2CCN[C@H]3CCC1 | – | -17.6% [at 57.5 µM]
CC[N+](CC)(CC)CC[C@](O)(c1ccccc1)C1CCCCC1 | – | -19%
CCCC(=O)Nc1ccc(OC[C@@H](O)CNC(C)C)c(C(C)=O)c1 | – | -8.13%
NCC1CCC(N)C(O[C@@H]2C(O)[C@H](O[C@H]3OC(CO)C(O)C(N)C3O)[C@@H](N)C[C@H]2N)O1 (stereo not given in full) | – | 12.8% [at 57.5 µM]
CCN(CCCCOC(=O)c1ccc(OC)c(OC)c1)[C@@H](C)Cc1ccc(OC)cc1 | – | -6.31%
COc1ccc2cc(C(C)CO)ccc2c1 (stereo not given) | – | 10.3% [at 57.5 µM]
CCC[C@@H]1O[C@@H]2C[C@@H]3[C@H]4CCC5=CC(=O)C=C[C@@]5(C)[C@H]4[C@H](O)C[C@@]3(C)[C@@]2(C(=O)CO)O1 | – | 14.2% [at 57.5 µM]
